These results are taken from PubChem BioAssay.

By inhibition is commonly meant the drop in the measured response relative to a control, in per cent.

In experiment [1] the target is Nuclear receptor coactivator 3 (Homo sapiens) (UniProt Q9Y6Q9). The experiment in a line: SRC3 coactivator transcriptional activity inhibitors, confirmation, cell-based, luminescence, quadruplicate (AID 588792).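 Note: 0% = DMSO treated cells and 100% = gossypol at 36 µM.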 The note with it: HEK293 GAL4-SRC3 luciferase reporter, at 3.6 µM, hits give high values. (In general: In a reporter assay the amount or activity of a reporter protein is the signal.)
Chain of Nuclear receptor coactivator 3 (Homo sapiens) (Q9Y6Q9 whole entry, looked up, the tested form may be a part): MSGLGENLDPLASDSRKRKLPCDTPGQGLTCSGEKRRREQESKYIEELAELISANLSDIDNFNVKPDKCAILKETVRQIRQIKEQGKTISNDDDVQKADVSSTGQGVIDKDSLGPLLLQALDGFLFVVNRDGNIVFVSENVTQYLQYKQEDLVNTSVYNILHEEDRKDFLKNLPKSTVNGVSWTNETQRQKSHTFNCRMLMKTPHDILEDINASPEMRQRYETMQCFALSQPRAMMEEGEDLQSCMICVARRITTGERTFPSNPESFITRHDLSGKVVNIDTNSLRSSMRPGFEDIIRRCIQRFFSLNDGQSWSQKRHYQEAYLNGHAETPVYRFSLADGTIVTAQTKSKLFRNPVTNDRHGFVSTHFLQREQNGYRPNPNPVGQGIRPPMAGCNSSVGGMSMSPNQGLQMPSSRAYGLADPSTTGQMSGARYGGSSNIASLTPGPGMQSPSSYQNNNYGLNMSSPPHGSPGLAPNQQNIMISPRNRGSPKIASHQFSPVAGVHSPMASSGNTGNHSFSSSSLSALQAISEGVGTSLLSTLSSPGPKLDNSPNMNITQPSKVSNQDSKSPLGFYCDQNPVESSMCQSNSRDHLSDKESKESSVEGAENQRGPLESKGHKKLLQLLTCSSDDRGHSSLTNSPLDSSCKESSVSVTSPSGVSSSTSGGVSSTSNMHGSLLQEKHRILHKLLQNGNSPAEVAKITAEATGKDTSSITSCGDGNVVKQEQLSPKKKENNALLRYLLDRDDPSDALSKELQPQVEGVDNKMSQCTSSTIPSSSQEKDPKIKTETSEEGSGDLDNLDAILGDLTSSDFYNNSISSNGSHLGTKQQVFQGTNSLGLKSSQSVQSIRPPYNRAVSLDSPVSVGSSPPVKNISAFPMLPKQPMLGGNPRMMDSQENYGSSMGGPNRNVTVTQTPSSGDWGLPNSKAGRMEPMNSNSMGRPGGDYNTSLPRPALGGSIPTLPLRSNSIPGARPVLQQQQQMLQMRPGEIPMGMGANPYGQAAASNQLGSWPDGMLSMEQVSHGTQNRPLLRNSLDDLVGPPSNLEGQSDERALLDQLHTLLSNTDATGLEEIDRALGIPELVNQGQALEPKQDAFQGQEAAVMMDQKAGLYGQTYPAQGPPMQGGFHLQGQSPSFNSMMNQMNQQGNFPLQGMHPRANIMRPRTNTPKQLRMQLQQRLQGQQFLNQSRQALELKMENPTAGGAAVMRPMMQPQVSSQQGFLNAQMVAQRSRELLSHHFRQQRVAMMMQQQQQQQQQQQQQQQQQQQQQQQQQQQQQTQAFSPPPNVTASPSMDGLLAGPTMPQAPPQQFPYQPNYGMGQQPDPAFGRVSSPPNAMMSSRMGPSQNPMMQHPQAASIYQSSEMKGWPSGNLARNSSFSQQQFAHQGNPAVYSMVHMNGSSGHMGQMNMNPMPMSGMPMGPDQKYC

In experiment [2] the test system is transactivating tegument protein VP16 (Human herpesvirus 1), Gal4-VP16 luciferase reporter. The experiment in a line: VP16 transactivation inhibitors, counter-screen for SRC3 inhibitor project, cell-based, luminescence, high throughput (AID 588794; in the data active = inhibition above about 30%). The note with it: mammalian cells, VP16-driven luciferase reporter luminescence; at 3.6 µM; hits give high values. A general note: Counterscreens check selectivity or assay interference.

Experiment [3] deals with Nuclear receptor coactivator 1 (Homo sapiens) (UniProt Q15788). The experiment in a line: SRC1 coactivator transcriptional activity inhibitors, confirmation, cell-based, luminescence, quadruplicate (AID 588820;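 active = mean inhibition above 46.68%, the untreated control wells mean plus 3 SD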;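 note: 0% = DMSO wells and 100% = gossypol 36 µM treated wells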). The note with it: HEK293 GAL4-SRC1 luciferase reporter, at 3.6 µM, hits give high values.
Chain of Nuclear receptor coactivator 1 (Homo sapiens) (Q15788 whole entry, looked up, the tested form may be a part): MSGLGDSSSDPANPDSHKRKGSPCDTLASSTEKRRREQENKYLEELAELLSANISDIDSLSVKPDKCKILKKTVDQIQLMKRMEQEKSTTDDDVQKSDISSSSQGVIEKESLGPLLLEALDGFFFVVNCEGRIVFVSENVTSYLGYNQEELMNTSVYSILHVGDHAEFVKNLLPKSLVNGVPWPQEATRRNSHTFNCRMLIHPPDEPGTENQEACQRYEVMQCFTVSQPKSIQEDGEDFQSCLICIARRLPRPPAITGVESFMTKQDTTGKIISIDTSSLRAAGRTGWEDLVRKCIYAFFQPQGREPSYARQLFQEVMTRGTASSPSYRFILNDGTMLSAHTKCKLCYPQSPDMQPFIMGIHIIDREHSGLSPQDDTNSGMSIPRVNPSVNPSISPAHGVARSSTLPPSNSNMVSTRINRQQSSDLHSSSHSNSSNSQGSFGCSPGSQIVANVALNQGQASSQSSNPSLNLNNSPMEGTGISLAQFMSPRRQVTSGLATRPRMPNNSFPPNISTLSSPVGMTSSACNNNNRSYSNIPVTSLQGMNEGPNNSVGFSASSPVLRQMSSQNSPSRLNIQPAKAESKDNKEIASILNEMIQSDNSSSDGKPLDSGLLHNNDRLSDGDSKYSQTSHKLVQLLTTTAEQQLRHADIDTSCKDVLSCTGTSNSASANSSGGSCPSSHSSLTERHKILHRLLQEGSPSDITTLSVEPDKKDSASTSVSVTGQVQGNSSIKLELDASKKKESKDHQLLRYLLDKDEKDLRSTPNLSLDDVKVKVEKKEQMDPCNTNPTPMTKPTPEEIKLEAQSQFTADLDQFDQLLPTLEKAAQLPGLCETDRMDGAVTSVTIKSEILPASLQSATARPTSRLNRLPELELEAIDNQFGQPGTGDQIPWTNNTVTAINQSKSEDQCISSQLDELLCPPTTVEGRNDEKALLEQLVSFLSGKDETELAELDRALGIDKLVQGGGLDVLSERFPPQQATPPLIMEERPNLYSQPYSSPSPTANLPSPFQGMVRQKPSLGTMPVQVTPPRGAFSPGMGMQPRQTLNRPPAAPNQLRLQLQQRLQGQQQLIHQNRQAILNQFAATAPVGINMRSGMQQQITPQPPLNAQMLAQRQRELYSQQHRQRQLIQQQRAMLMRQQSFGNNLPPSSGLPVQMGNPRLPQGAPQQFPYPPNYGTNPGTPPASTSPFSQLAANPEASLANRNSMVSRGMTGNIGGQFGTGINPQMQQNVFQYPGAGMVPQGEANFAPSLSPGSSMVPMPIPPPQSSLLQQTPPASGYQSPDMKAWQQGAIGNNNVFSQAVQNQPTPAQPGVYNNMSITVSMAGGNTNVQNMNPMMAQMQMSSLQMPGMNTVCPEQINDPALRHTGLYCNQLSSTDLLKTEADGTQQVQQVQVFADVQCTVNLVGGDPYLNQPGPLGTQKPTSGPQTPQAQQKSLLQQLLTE
Experiment [4] in a line: VP16 transactivation inhibitors, counter-screen for SRC1 inhibitor project, cell-based, luminescence, high throughput (AID 588824; in the data active = inhibition above about 25%). The note with it: cell-based VP16 transactivation luciferase luminescence; at 3.6 µM; hits give high values.

Unmarked numbers belong to inactive results. The source made the active and inactive calls.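 Rule for the calls, unless noted: active = mean inhibition over 43.08%, the solvent-only control mean plus 3 SD; inactive = the rest.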

`O=C(N/N=C(\c1ccccc1)c1ccccn1)c1ccccc1Cl`: the inhibition is 35.8% in experiment [1], 22.1% in experiment [2], 25.9% in experiment [3] and 12.4% in experiment [4].

`COC(=O)c1c(C)oc2ccc(N(C(=O)c3ccncc3)S(=O)(=O)c3ccc(C)cc3C)cc12`: the inhibition in experiment [1] is 1.85%; in experiment [2] it was 36.2% (active); in experiment [3], -7%; in experiment [4], 27.3% (active).

As to `CCCCCCCCCn1c2c(c(=N)c3c1CCC3)CCC2`, the inhibition is 89.7% (active) in experiment [1], 85.2% (active) in experiment [2], 71.4% (active) in experiment [3] and 84.8% (active) in experiment [4].

In the case of `O=C(NN=C(c1ccccc1)c1ccccn1)c1ccccc1`, the inhibition is 44.2% (active) in experiment [1], 42.1% (active) in experiment [2], 36.7% in experiment [3] and 43.1% (active) in experiment [4].

Take `O=C(N/N=C/c1ccccc1O)/C(=C/c1ccccc1)CCO`: the inhibition in experiment [1] is 16.7%; in experiment [2], 18.1%; in experiment [3], 20%; in experiment [4], 19.2%.

With `Cc1nc(N)c(CC(Br)CBr)c(Cl)n1` (stereo not given), the inhibition is 31.8% in experiment [1], 35.4% (active) in experiment [2], 44.4% in experiment [3] and 28.9% (active) in experiment [4].

Regarding `CC(C)CC(=O)/C(=C\c1ccc(Cl)cc1Cl)n1cncn1`, the inhibition in experiment [1] is 60.2% (active); in experiment [2] it was 48.8% (active); in experiment [3], 14.1%; in experiment [4], 55.6% (active).

With `CC1CCN(Cc2c(C(=O)N/N=C/c3ccccc3O)nnn2-c2nonc2N)CC1`, the inhibition in experiment [1] is 57.7% (active); in experiment [2], 41.1% (active); in experiment [3], 64.4% (active); in experiment [4], 56.8% (active).

`N#Cc1c2ccc(O)cc2n2ccccc12`: the inhibition in experiment [1] is 41.8%; in experiment [2] it was 21.9%; in experiment [3], 42.8%; in experiment [4], 11.9%.

In the case of `COC1C(OC(=O)/C=C/C=C/C=C/C=C/C(=O)O)CCC2(CO2)C1C1(C)OC1CC=C(C)C` (stereo not given) (tested in a mixture with another compound), the inhibition is 17.6% in experiment [1], 20.7% in experiment [2], 9.4% in experiment [3] and 20.7% in experiment [4].
